How the values were obtained:
Settings in all cases: concentration: 1 μM, replicates: in singlicate; n = 1
CDKL5 = test system: CDKL5
CHEK1 = test system: CHEK1
CHEK2 = test system: CHEK2
CIT = test system: CIT
CLK1 = test system: CLK1
CLK2 = test system: CLK2
CLK3 = test system: CLK3
CLK4 = test system: CLK4
CSF1R-autoinhibited = test system: CSF1R-autoinhibited
CSF1R = test system: CSF1R
CSK = test system: CSK
CSNK1A1L = test system: CSNK1A1L
CSNK1A1 = test system: CSNK1A1
CSNK1D = test system: CSNK1D
CSNK1E = test system: CSNK1E
CSNK1G1 = test system: CSNK1G1
CSNK1G2 = test system: CSNK1G2
CSNK1G3 = test system: CSNK1G3
CSNK2A1 = test system: CSNK2A1
CSNK2A2 = test system: CSNK2A2
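Also: KINOMEscan kinase panel screen.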

Compound	%Inh (CDKL5)	%Inh (CHEK1)	%Inh (CHEK2)	%Inh (CIT)	%Inh (CLK1)	%Inh (CLK2)	%Inh (CLK3)	%Inh (CLK4)	%Inh (CSF1R-autoinhibited)	%Inh (CSF1R)	%Inh (CSK)	%Inh (CSNK1A1L)	%Inh (CSNK1A1)	%Inh (CSNK1D)	%Inh (CSNK1E)	%Inh (CSNK1G1)	%Inh (CSNK1G2)	%Inh (CSNK1G3)	%Inh (CSNK2A1)	%Inh (CSNK2A2)
Cn1cncc1C(=O)NC1CCN(c2ccnc(Nc3ccc(F)cc3)n2)C1 (centres unmarked) [GSK1379717]	0%	0%	0%	0%	23%	0%	0%	0%	0%	6%	9%	0%	0%	0%	0%	0%	0%	17%	0%	0%
Cl.Cl.Cl.N#Cc1ccc(CCNc2nccc(-c3cccc(CN4CCNCC4)c3)n2)cc1 [GSK2137462]	0%	0%	0%	82%	17%	23%	0%	15%	0%	8%	15%	2%	0%	23%	55%	13%	0%	14%	20%	30%
CC(C)c1cc(-c2ccc3c(N)n[nH]c3c2)nc(N)n1 [GSK2250882]	0%	0%	84%	5%	59%	21%	0%	62%	6%	5%	0%	0%	0%	0%	7%	10%	0%	25%	0%	10%
CC(=O)c1cccc(NC(=O)NC2CCN(c3ccnc(Nc4ccc(F)cc4)n3)C2)c1 (centres unmarked) [GSK1379710]	0%	10%	33%	29%	24%	3%	14%	0%	33%	18%	5%	0%	0%	27%	18%	12%	0%	25%	16%	15%
CCc1ccc(-c2ccc3c(c2)-c2n[nH]cc2S(=O)(=O)N3C)cc1	0%	0%	0%	0%	0%	0%	1%	4%	5%	0%	0%	0%	0%	32%	0%	0%	0%	0%	0%	0%
COC(=O)C(Cc1ccccc1)NC(=O)NC1CCN(c2ccnc(Nc3ccc(F)cc3)n2)C1 (centres unmarked) [GSK1379714]	1%	86%	14%	6%	5%	0%	0%	13%	35%	1%	0%	2%	5%	7%	7%	0%	13%	11%	0%	14%
Cc1ccc(NC(=O)Nc2ccc(Cl)cc2)cc1-c1ccc(C(=O)Nc2ccncc2)cc1 [GSK1398472]	0%	19%	0%	89%	32%	0%	14%	42%	4%	87%	0%	1%	0%	6%	26%	2%	7%	36%	0%	0%
Nc1nccc(-c2c(-c3ccc(F)cc3)ncn2C2CCN(Cc3ccccc3)CC2)n1 [SB-219980]	2%	0%	8%	97.6%	0%	6%	0%	0%	15%	0%	0%	49%	95.1%	94.1%	99.4%	0%	0%	0%	0%	6%
COc1nccc(-c2c(-c3ccc(F)cc3)ncn2CCCN2CCOCC2)n1 [SB-282852]	0%	0%	0%	17%	73%	0%	0%	5%	41%	0%	0%	45%	44%	31%	29%	0%	0%	53%	0%	9%
O=C1NC(=O)C(c2ccc(Cl)cc2)=C1Nc1cccc(Cl)c1 [SB-317651]	0%	0%	0%	0%	91.6%	34%	2%	16%	6%	13%	0%	16%	22%	0%	0%	0%	0%	88%	0%	0%
